Assay results reported in PubChem BioAssay (NCATS).
Records with an inconclusive call do not appear. Unmarked numbers belong to inactive results. The source made the active and inactive calls. Calls follow the shape of the full dose curve.

Assay: Cytotoxicity counterscreen for inhibitors of SARS-CoV-2 cell entry (AID 1645845); also: nearly all actives have a fitted effect of over 50% in size
Details: cell viability (SARS-CoV-2 entry assay cells); series mostly up to 57.1 µM; activity change, negative = cytotoxicity: at the top concentration
From the text: Assay Provider: Wei Zheng, Ph.D.
National Center for Advancing Translational Sciences, National Institute of Health, Rockville, MD.
SARS-CoV-2 spike protein, within the viral envelope, mediates viral attachment and infection of host cells. The SARS-CoV-2 spike protein specifically binds to the host receptor ACE2 (Angiotensin-converting enzyme 2). This interaction promotes endocytosis of the viral particle, additional events lead to viral-host cell membrane fusion and release of the viral contents, allowing viral replication.
While SARS-CoV-2 requires BSL-3 facilities for live virus work, pseudo-typed partices (PP) that incorporate SARS-CoV-2 spike proteins without replication elements could facilitate studies on viral entry mechanisms in a BSL-2 setting. This PP cell entry assay could also enable screening of small molecule compound libraries in BSL-2 setting to identify inhibitors of SARS-CoV-2 cell entry. To eliminate false positive compounds, ATP content cytotoxicity assay was screened in the same cell line.
SEQUENCE No. (e.g., 1, 2, 3, etc.); […] (e.g., Cells, Incubation, Reagent, etc.); VALUE and DESCRIPTION.
1. Cells. Seed 1500 HEK293-ACE2 cells (Expi293F with stable expression of human ACE2) in 2 uL/well media (DMEM, 10% FBS, 1x L-glutamine, 1x Pen/Strep, 1 ug/ml puromycin) in white 1536-well assay plates (Greiner #782073).
2. Incubation. Incubate at 37 C with 5% CO2 overnight (~16 h).
3. Compounds. Dispense 23 nL/well compounds in DMSO via pin transfer.
4. Incubation. Incubate for 1 h at 37C 5% CO2.
5. Reagent. Dispense 2 uL/well of media (DMEM, 10% FBS, 1x L-glutamine, 1x Pen/Strep, 1 ug/ml puromycin).
6. Incubation. Incubate at for 48h at 37C 5% CO2
7. Reagent. Dispense 4 uL/well of ATPLite 1step luminescence assay reagent (PerkinElmer #6016739).
8. Incubation. Incubate for 15 min at room temperature.
9. Detection. Read luminescence signal (Viewlux plate reader, PerkinElmer). Data was normalized with wells containing cells as 100%, and wells without cells (media only control) as 0%.
% is scaled to controls: 0 for no effect and ±100 for the full control effect; potency is read from the fitted curve at half-maximal effect.

| SMILES | activity change, negative = cytotoxicity | outcome | Potency |
| --- | --- | --- | --- |
| COc1cccc(Nc2ncnn3ccc(CN4CC[C@@H](N)[C@H](O)C4)c23)c1 | -0.68% | – | – |
| NC(=O)[C@@H]1CC[C@@H]2CN1C(=O)N2OS(=O)(=O)O | – | inactive | – |
| CC(C)C[C@H](CO)Nc1nc(S[C@@H](C)c2ccccc2)nc2nc(N)sc12 | – | – | 31.6 µM (active) |
| C=CCNc1c(O)cc2c(O)c1C[C@@H](C)C[C@H](OC)[C@H](O)[C@@H](C)/C=C(/C)[C@H](OC(N)=O)[C@@H](OC)/C=C\C=C(\C)C(=O)N2 | -33.9% | – | – |
| CC1CC(OC(=O)C(O)c2ccccc2)CC(C)(C)C1 (stereo not given) | – | inactive | – |
| C[C@H]1C[C@H]2[C@H]3CCC4=CC(=O)C=C[C@]4(C)[C@@]3(F)[C@@H](O)C[C@]2(C)[C@@]1(OC(=O)c1ccccc1)C(=O)CO | -25.3% | – | – |
| COc1cc(C[C@@H]2NCCc3cc(O)c(O)cc32)cc(OC)c1OC | -1.79% | – | – |
| CC(C=CC1=C(C)CCCC1(C)C)=CC=CC(C)=CC(=O)Oc1c(C)c(C)c2c(c1C)CC[C@@](C)(CCC[C@H](C)CCC[C@H](C)CCCC(C)C)O2 | -2.74% [at 5.25 µM] | – | – |
| Cc1cc(OCc2nnc(SC3CCCC3)n2-c2cccnc2)ccc1-c1ccc(S(C)(=O)=O)cc1 | – | inactive | – |
| Cc1c[nH]c2ncnc(N3CCC(CN)(C(=O)Nc4cccc(OC(=O)N(C)C)c4)CC3)c12 | 3.66% | – | – |
| C/C=C1\NC(=O)[C@H]2CSSCC/C=C\[C@H](CC(=O)N[C@H](C(C)C)C(=O)N2)OC(=O)[C@H](C(C)C)NC1=O | – | – | 6.31 µM (active) |
| CC/C=C\C/C=C\C/C=C\C/C=C\C/C=C\CCCC(=O)O | – | inactive | – |
| CO[C@@H]1[C@H](C)OC(O[C@H]2CC(Oc3cc4cc5c(c(O)c4c(O)c3C)C(=O)[C@@H](OC3C[C@@H](OC4C[C@H](OC6C[C@](C)(O)[C@@H](OC(C)=O)[C@H](C)O6)[C@@H](O)[C@H](C)O4)[C@H](O)[C@@H](C)O3)[C@H]([C@@H](OC)C(=O)[C@@H](O)[C@H](C)O)C5)O[C@@H](C)[C@H]2OC(C)=O)C[C@@H]1O (stereo not given in full) | -8.83% | – | – |
| C[C@]12C[C@@H]3S[C@H]3C[C@@H]1CC[C@H]1[C@H]3CC[C@@H](O)[C@@]3(C)CC[C@@H]12 | – | inactive | – |
| NC1=N[C@@]2(c3cc(NC(=O)c4ccc(F)cn4)ccc3F)COC[C@H]2CS1 | – | inactive | – |
| O=C(O)c1cc(O)c2c(c1)[O][Bi][O]2 | – | inactive [at 0.702 µM] | – |
| CCOC(=O)O[C@]1(C(=O)COC(=O)CC)CC[C@H]2[C@@H]3CCC4=CC(=O)C=C[C@]4(C)[C@H]3[C@@H](O)C[C@@]21C | 2.33% | – | – |
| CO[C@H]1C[C@@H]2CC[C@@H](C)[C@@](O)(O2)C(=O)C(=O)N2CCCC[C@H]2C(=O)O[C@H]([C@H](C)C[C@@H]2CC[C@@H](OP(C)(C)=O)[C@H](OC)C2)CC(=O)[C@H](C)/C=C(\C)[C@@H](O)[C@@H](OC)C(=O)[C@H](C)C[C@H](C)/C=C/C=C/C=C/1C | -27.2% | – | – |
| Cc1c(F)cccc1NC(=O)Nc1ccc(Cl)c(S(=O)(=O)[C@H]2CCCNC2)c1O | 0.156% | – | – |
| Cc1c(Cl)c(C)[n+]([O-])c(Cl)c1-c1noc(-c2cc(O)c(O)c([N+](=O)[O-])c2)n1 | – | inactive | – |

| SMILES | activity change, negative = cytotoxicity | outcome | Potency |
| --- | --- | --- | --- |
| CC(C)C[C@H](NC(=O)CNC(=O)c1cc(Cl)ccc1Cl)B1OC(=O)C(CC(=O)O)(CC(=O)O)O1 | – | – | 0.794 µM (active) |
| Nc1ncccc1-c1nc2ccc(-c3ccccc3)nc2n1-c1ccc(C2(N)CCC2)cc1 | – | – | 31.6 µM (active) |
| CC(C)C[C@H](NC(=O)[C@@H](Cc1c[nH]c2ccccc12)NC(=O)[C@H](Cc1ccc(O)cc1)NC(=O)[C@H](CO)NC(=O)[C@H](Cc1c[nH]c2ccccc12)NC(=O)[C@H](Cc1cnc[nH]1)NC(=O)[C@@H]1CCC(=O)N1)C(=O)N[C@@H](CCCN=C(N)N)C(=O)N1CCC[C@H]1C(=O)NCC(N)=O | – | inactive [at 27.1 µM] | – |
| CC(Cc1ccc(O)c(O)c1)C(C)Cc1ccc(O)c(O)c1 (stereo not given) | – | inactive | – |
| COc1ccc(-c2oc3c(CC=C(C)C)c(OC4O[C@H](CO)[C@@H](O)[C@H](O)[C@H]4O)cc(O)c3c(=O)c2OC2O[C@@H](C)[C@H](O)[C@@H](O)[C@H]2O)cc1 (stereo not given in full) | – | inactive | – |
| CC(=O)N1CCC(Nc2cc(C(=O)NC[C@H](O)CN3CCc4ccccc4C3)ncn2)CC1 | – | inactive | – |
| CCOC(=O)CN[C@@H](C(=O)N1CC[C@H]1C(=O)NCc1ccc(/C(N)=N/O)cc1)C1CCCCC1 | 0.605% | – | – |
| CC#C[C@@H](CC(=O)O)c1ccc(OCc2cccc(-c3ccc(C(F)(F)F)cc3)c2)cc1 | 0.597% | – | – |
| CC[C@@]1(O)C(=O)OCc2c1cc1n(c2=O)Cc2cc3c([N+](=O)[O-])cccc3nc2-1 | -32% [at 114 µM] | – | – |
| OC[C@H]1O[C@@H](OCCc2ccc(O)cc2)[C@H](O)[C@@H](O)[C@@H]1O | – | inactive | – |
| CCCCOc1ccc(C[N+]2(C)C3CCC2CC(OC(=O)[C@H](CO)c2ccccc2)C3)cc1 (stereo not given in full) | 0.195% | – | – |
| CCCCCCCCCCCCCCCC(=O)OC1C(SC)OC(C(NC(=O)C2CC(CCC)CN2C)C(C)Cl)C(O)C1O (stereo not given) | – | inactive | – |
| Cc1ncc(NC(=O)c2ccc(CN3CCN(C)CC3)c(C(F)(F)F)c2)cc1Nc1nccc(-c2cccnc2)n1 | 4.14% | – | – |
| O=[N+]([O-])O[C@@H]1CO[C@H]2[C@@H]1OC[C@@H]2O | 2.08% [at 114 µM] | – | – |
| CN1CC[C@H](CN2c3ccccc3Sc3ccccc32)C1 | -9.86% | – | – |
| Cn1cc(-c2cnc3ccc4ccc(CS(=O)(=O)NCc5ccccn5)cc4c(=O)c3c2)cn1 | – | inactive | – |
| CN[C@H]1C[C@@H](N)[C@H](O)[C@@H](O[C@@H]2O[C@H](CO)[C@H](O)[C@@H]3OC4(O[C@H]23)O[C@H]([C@@H](N)CO)[C@H](O)[C@H](O)[C@H]4O)[C@@H]1O (stereo not given in full) | -10.4% | – | – |
| O=C(O)CNC(=O)c1ncc(-c2cccc(Cl)c2)cc1O | – | inactive | – |
| CCOc1cc(/C=C2/C(=O)N(c3ccccc3)N=C2C)cc(Cl)c1OCC(=O)OC | 2.91% | – | – |
| O=C(O[C@H]1C[N+]2(CCCOc3ccccc3)CCC1CC2)C(O)(c1cccs1)c1cccs1 | – | inactive | – |
